Columns and labels:
Experiment in all cases: log2 ratio of Biotin-Ahx-Ub-VS probe labelling (fragment/DMSO); higher = less target engagement (more negative = stronger competition), active = hit call of the paper (q ≤ 0.05, log2 ratio ≤ -1)
Conditions in all cases: compound concentration: 200 uM; treatment time: 3 h
USP34 = USP34 (UniProt Q70CQ2)
In short: (§1)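 Global-median-normalised Spectronaut label-free quantities were compared by unpaired t-test, and values are average log2 ratios of fragment over vehicle. Only proteins with ≥2 unique peptides were used. HEK293T lysate (495 µg per sample) was treated in triplicate with fragment at 200 µM or vehicle for 3 h and then with Biotin-Ahx-Ub-VS at 0.5 µM final for 1 h. Labelled DUBs were then NeutrAvidin-enriched, digested with LysC and trypsin, and run by diaPASEF LC-MS/MS.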

USP36 = molecular target: T1, USP36 (UniProt Q9P275)
T1 sequence (whole entry): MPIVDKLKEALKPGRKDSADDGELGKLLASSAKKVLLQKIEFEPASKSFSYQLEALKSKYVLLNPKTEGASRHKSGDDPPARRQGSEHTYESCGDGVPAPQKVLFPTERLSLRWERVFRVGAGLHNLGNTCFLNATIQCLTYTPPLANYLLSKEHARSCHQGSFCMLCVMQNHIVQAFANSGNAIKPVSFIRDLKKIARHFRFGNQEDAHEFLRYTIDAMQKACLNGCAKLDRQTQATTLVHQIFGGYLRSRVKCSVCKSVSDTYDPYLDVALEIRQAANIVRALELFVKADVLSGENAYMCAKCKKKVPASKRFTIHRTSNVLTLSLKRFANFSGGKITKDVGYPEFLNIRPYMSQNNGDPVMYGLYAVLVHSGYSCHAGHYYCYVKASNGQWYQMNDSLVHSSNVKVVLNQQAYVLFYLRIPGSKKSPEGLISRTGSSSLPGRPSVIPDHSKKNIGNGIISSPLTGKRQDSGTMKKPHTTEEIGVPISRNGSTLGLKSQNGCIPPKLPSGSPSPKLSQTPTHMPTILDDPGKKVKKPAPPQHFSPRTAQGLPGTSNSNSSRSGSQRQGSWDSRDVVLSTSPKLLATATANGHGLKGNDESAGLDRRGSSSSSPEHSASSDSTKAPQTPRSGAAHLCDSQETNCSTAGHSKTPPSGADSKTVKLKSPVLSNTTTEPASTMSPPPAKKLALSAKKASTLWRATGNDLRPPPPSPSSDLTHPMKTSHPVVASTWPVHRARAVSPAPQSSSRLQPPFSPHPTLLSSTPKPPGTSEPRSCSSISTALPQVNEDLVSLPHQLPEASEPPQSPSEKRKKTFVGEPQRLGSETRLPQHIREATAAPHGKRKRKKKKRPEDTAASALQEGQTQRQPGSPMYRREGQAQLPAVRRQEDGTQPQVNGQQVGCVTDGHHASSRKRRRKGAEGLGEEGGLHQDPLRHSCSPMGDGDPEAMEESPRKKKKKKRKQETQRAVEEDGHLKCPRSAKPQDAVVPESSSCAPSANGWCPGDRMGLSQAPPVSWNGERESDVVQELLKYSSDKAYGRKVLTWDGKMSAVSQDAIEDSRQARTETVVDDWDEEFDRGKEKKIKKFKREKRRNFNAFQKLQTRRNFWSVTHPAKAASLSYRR
In short: as §1

USP38 = molecular target: T2, USP38 (UniProt Q8NB14)
T2 sequence (whole entry): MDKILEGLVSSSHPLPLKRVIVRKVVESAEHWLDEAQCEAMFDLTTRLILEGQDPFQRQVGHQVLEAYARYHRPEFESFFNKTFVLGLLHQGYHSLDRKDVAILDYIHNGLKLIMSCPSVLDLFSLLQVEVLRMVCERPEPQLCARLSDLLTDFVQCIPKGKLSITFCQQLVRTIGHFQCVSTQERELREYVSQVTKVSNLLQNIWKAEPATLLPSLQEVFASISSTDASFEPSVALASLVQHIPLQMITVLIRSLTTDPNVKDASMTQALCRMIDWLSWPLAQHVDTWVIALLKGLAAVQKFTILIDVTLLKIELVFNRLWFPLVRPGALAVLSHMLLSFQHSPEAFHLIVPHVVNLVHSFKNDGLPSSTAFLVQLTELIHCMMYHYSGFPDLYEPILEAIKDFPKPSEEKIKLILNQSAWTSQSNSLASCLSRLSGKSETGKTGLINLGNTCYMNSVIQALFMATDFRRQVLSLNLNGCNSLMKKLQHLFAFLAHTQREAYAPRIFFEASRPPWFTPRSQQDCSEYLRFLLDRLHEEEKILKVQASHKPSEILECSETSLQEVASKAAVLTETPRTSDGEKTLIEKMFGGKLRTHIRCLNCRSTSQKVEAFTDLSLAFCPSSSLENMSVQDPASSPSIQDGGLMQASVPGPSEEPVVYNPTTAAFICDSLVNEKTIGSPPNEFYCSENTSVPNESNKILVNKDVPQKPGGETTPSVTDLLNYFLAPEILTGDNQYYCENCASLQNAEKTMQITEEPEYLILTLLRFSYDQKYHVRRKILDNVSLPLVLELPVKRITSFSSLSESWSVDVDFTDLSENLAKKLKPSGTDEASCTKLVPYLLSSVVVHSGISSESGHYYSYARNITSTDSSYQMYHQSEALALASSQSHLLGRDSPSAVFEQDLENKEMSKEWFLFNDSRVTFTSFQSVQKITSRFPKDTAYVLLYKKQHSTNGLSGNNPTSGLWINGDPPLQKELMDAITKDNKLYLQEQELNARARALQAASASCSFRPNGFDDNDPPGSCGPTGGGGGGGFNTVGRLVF
In short: as §1

USP39 = molecular target: T3, USP39 (UniProt Q53GS9)
T3 sequence (whole entry): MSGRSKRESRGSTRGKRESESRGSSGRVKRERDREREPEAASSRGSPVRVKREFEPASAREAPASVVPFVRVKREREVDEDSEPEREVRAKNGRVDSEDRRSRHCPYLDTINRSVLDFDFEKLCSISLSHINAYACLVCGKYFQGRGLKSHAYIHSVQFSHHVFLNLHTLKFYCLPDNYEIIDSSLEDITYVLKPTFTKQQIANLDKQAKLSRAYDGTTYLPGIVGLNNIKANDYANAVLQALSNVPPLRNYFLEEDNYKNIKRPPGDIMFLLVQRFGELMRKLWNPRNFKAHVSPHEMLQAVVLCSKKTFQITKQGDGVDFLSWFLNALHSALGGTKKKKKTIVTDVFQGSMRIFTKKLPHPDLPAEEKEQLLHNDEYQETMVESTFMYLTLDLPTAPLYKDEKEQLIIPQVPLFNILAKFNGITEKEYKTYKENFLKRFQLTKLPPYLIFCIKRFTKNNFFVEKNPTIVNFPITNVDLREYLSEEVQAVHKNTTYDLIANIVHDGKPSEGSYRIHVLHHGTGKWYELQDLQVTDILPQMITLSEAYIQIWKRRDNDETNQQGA
In short: as §1

USP4 = molecular target: T4, USP4 (UniProt Q13107)
T4 sequence (whole entry): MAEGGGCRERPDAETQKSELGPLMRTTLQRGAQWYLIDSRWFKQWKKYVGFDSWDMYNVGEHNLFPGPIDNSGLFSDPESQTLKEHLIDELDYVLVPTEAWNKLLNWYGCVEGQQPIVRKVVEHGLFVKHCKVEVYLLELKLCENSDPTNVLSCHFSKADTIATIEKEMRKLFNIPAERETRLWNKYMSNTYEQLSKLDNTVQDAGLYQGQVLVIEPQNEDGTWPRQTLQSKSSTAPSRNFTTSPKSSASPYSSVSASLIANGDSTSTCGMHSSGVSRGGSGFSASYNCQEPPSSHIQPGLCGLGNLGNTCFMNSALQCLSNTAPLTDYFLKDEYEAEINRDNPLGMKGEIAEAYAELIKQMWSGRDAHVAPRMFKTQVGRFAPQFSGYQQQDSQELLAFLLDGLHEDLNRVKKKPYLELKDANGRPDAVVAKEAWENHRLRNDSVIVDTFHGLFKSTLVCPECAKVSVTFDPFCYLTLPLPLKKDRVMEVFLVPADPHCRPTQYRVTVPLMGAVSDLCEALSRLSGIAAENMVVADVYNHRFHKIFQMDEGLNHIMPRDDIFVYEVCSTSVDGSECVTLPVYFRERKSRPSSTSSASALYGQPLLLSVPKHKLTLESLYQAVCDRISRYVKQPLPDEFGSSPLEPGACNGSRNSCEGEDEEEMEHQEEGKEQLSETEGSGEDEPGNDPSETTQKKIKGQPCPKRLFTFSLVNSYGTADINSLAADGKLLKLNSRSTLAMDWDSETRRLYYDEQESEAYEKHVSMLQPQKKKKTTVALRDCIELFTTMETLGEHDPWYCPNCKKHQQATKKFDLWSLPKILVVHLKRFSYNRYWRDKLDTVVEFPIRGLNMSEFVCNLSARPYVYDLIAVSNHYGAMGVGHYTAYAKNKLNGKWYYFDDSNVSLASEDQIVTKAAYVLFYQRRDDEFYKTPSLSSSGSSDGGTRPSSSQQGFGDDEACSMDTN
In short: as §1

Measured: log2 ratio of Biotin-Ahx-Ub-VS probe labelling

Chain of USP34 (Q70CQ2 whole entry, the tested form may be a part): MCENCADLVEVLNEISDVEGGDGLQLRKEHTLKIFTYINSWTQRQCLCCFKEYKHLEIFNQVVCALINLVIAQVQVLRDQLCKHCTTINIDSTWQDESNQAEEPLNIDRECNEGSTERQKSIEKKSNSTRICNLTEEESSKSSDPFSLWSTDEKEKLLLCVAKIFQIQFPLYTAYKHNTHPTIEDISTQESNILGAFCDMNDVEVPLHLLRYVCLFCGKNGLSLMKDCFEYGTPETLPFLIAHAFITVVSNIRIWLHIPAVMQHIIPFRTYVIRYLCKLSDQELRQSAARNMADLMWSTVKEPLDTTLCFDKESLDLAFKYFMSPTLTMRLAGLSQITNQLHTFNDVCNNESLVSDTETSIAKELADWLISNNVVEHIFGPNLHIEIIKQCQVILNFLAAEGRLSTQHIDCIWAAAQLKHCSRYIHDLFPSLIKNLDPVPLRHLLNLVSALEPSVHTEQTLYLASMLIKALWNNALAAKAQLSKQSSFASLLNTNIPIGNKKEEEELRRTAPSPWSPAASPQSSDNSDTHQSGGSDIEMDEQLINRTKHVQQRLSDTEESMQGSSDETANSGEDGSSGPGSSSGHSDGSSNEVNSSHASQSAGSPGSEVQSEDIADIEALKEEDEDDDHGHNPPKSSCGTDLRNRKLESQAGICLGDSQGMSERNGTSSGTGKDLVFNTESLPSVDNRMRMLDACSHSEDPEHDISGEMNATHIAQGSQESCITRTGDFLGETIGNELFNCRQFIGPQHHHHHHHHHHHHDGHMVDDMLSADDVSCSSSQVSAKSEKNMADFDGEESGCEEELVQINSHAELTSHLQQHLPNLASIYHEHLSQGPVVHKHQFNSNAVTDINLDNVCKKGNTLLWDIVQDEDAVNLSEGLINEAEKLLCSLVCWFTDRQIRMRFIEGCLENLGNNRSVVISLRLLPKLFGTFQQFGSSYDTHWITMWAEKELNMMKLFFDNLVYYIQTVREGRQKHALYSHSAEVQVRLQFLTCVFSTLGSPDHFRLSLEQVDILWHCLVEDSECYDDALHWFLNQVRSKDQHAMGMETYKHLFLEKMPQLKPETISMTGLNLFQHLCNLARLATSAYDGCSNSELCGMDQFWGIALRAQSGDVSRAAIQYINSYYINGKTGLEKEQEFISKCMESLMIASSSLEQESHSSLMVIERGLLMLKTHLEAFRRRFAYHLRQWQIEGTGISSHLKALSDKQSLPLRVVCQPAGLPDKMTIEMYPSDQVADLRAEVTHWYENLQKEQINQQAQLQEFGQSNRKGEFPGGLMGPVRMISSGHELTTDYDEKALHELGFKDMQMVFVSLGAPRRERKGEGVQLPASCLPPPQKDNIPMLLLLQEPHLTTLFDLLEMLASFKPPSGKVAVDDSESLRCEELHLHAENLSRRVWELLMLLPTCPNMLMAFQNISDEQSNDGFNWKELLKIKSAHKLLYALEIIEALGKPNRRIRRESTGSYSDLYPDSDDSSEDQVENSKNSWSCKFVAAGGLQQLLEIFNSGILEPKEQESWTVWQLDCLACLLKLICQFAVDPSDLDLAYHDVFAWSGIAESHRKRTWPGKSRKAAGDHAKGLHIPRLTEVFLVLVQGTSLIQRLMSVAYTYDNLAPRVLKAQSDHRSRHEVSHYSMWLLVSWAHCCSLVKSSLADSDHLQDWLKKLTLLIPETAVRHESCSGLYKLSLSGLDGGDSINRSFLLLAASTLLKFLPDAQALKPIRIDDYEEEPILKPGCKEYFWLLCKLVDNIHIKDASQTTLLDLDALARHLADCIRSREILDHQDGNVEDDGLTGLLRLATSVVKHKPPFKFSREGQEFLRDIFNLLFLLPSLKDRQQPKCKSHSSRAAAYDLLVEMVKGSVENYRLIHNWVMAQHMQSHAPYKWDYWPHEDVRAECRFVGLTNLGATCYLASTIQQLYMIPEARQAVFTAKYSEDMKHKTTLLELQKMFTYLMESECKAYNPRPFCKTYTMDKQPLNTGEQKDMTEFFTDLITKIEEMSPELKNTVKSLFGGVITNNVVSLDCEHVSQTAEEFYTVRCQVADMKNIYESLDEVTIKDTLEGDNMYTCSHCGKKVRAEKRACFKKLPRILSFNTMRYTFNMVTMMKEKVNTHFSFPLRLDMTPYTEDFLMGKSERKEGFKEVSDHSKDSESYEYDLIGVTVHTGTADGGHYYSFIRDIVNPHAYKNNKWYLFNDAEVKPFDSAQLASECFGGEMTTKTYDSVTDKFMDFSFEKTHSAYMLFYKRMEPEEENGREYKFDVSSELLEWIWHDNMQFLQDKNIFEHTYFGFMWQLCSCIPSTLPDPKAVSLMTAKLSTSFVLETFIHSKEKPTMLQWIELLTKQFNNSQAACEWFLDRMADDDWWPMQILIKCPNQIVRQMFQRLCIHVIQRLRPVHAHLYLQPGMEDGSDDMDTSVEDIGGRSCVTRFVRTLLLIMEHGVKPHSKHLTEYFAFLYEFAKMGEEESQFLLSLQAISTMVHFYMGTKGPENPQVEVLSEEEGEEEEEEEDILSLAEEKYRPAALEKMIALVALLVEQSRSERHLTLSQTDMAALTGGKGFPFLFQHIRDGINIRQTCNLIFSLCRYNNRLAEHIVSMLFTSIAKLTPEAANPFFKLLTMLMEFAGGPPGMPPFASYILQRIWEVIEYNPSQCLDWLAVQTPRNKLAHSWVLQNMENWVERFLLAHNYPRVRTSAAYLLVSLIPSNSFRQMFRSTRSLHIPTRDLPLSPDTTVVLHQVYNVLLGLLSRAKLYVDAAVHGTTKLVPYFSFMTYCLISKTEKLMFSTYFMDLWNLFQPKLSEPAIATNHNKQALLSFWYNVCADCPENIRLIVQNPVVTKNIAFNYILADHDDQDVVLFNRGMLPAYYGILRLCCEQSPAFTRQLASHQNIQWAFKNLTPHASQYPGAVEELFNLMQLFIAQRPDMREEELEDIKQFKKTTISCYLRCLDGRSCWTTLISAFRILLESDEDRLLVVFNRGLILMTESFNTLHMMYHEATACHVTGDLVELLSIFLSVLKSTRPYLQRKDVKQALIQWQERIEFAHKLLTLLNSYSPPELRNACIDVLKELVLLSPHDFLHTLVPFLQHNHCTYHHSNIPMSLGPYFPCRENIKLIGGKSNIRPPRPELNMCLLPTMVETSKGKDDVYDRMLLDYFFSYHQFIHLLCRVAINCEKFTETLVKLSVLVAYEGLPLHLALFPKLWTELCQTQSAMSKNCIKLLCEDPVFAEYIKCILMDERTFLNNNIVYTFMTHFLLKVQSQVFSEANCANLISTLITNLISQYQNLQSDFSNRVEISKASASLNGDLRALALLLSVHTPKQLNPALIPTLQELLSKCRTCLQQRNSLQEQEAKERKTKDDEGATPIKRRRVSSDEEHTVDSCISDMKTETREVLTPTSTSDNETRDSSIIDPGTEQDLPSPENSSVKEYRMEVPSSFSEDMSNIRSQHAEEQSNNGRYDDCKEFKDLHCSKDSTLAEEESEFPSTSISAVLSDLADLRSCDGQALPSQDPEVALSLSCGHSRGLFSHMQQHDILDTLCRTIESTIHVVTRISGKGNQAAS

Cc1cc(Cl)ccc1NC(=O)CCl
inactive: USP34 -0.254 | USP36 -0.182 | USP38 -0.0702 | USP39 0.072 | USP4 -0.0162

Source: the supplement of paper PMC11732987, “Enantioselective OTUD7B fragment discovery through chemoproteomics screening and high-throughput optimisation” (Communications Chemistry, 2025)
